± gives the standard deviation.
Test system: MILI (PIWIL2) piRISC loaded with L1MC piRNA (26 nt)
Assay: pre-steady-state target cleavage rate (min^-1); guide: L1MC piRNA 5'p-UAACUAAAUACUAUGCAAGCUGUAGG; MIWI and MILI are mouse PIWI proteins and EfPiwi is from a freshwater sponge; tags in brackets are library labels; higher = faster piRNA-guided slicing of the target
Conditions: auxiliary factor: 500 nM mouse GTSF1
Summary of the method: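 Using HEPES–potassium acetate buffer at 33 °C, 1 nM active affinity-purified piRISC with a single synthetic guide was mixed with 0.1 nM transcribed, DNA-blocked target RNA library for 0–8 or 0–960 min, with or without 500 nM GTSF1 partner protein. Uncleaved targets were sequenced and normalised to depth and to weakly complementary targets, and three trials were pooled with k3 capped at 0.0001 min^-1. A burst-and-steady-state fit gave the pre-steady-state cleavage rate.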

| Sequence | pre-steady-state target cleavage rate |
| --- | --- |
| UCCUGGAUGUCCUUGCAUAGUAUUUCAGUUA | 0.0665 ± 0.022 |
| UCCUGGAUGUGCUUGCAUAGUUUUUUGUUA | 0.0102 ± 0.0056 |
| UCCUGGAUGUCGAUGCAAUAGUAUUUAGUUA | 0.00497 ± 0.0023 |
| UCCUGGAUCAGCUUGCAUAGUUUUUUCAAA | 0.00833 ± 0.0048 |
| UCCUGGAACAGGUUGCAUAGUAUUUACUUA | 0.0532 ± 0.012 |
| UCCUGGAUGUCCUUGCAUAGUAUUUUGAUA | 0.0211 ± 0.0077 |
| UCCUGGAUGUGCUUGCAUAGUUUUAAGUUA | 0.0104 ± 0.0059 |
| UCCUGGAUGUCGAAGCAUAGUAUAAAGUUA | 0.0127 ± 0.0053 |
| UCCUGGAUGACCUUGCAUAGUAUUUAGUAA | 0.152 ± 0.019 |
| UCCUGGUACAGCUUGCAUAGAAUUUAGUAA | 0.0567 ± 0.024 |
| UCCUGGAACAGCUUGCAUAGGAUUUAGUUA | 0.00777 ± 0.0035 |
| UCCUGGAUGUGCUUGCAUAGUAAUUAGUAA | 0.0721 ± 0.018 |
| UCCUGGAUCAGCUUGCAUAGUAUUUAAUUA | 0.0429 ± 0.0097 |
| UCCUGGAUGUCCUUGCAAAGUAUUUAGAUA | 0.0324 ± 0.012 |
| UCCUGCUACAGCUUGCAUCAGUAUUUAGUUA | 0.015 ± 0.0065 |
| UCCUGGAUCAGCUUGCAUAGUAUUAUGAAA | 0.0664 ± 0.016 |
| UCCUGGAUGUGCUUCGUUAGUAUUUAGUUA | 0.00476 ± 0.0034 |

| Sequence | pre-steady-state target cleavage rate |
| --- | --- |
| UCCUGGAUGUCGAACCAUAGUAUUUAGUUU [g2:g15:cont:t1U] | 0.00385 ± 0.0021 |
| UCCUGGAACAGCUUGCAUAGUAAAUAGUAA | 0.143 ± 0.035 |
| UCCUGGUACACCUUGCAUAGUAUAUAGUUA | 0.311 ± 0.059 |
| UCCUGGAUGUCGAUGCAUAGUAAUAAGUUA | 0.00446 ± 0.0033 |
| UCCUCCUACAGCUUGCAUACAAUUUAGUUA | 0.00727 ± 0.0046 |
| UCCUGGAUCAGCUUGGAUAGAAUUUAGUUA | 0.0242 ± 0.0065 |
| UCCUGGUUCAGCUUGCAUAGUAUUUUCAAA | 0.0427 ± 0.016 |
| UCCUGGAUCAGGUUGCAUAGUAUUUACUUA | 0.117 ± 0.029 |
| UCCUGGAUGUGCAACCAUAGUAUUUAGUAA | 0.00554 ± 0.0027 |
| UCCUGGAUGUGCUUGCAUAGUAAUUACUUA | 0.00537 ± 0.0033 |
| UCCUGGAUCAGCUUCCAUAGAAUUUAGUUA | 0.0103 ± 0.0054 |
| UCCUGGAUGUGCUUGCAUAGUAUUUUGAUA | 0.0122 ± 0.0054 |
| UCCUGGAUCAGCUUGCAUAGUAUUUACUAA | 0.0285 ± 0.011 |
| UCCUGGUACAGCUUGCAUAGUAUUAUCAAA | 0.0127 ± 0.0058 |
| UCCUGGAUCAGCUUGCAAUCUAUUUAGUUA | 0.0116 ± 0.0035 |
| UCCUGCUACAGCUUCCAUAGUAUUUAGUAA | 0.0172 ± 0.0082 |

Same assay, conditions: auxiliary factor: none (no GTSF1)

| Sequence | pre-steady-state target cleavage rate |
| --- | --- |
| UCCUGGAUGUCGAACGUUAGAUUUUAGUUA | < 0.0001 |
| UCCUGGAUGUCGAACCAUAGUAUUAUGUUA | < 0.0001 |
| UCCUGGAUGUCGAACGUAUCUAUAUUGUUA | < 0.0001 |
| UCCUGGAUGUCGAACCAAAGUAUUUAGAUA | < 0.0001 |
| UCCUGGAUGUCGAACGAAUAGUAUUUAGUUA | < 0.0001 |
| UCCUGGAUGUCGAACGUAAGUAUUUAGUUUA | < 0.0001 |
| UCCUGGAUGUCGAACGUUAGUAUUUAGUAA | < 0.0001 |

From the supplement of paper PMC10338343
